Assay results as given in PubChem BioAssay (NCI).
Compounds without any hit were thinned out: in the full panel of roughly 79,000, 15% have a hit. The source made the active and inactive calls. Cut-off read from the data, not from the text of the source: active = growth inhibition above about 70%; inactive = the rest. Where a SMILES comes first, the peptide text is derived from it. The star is where a group is joined. Cbz = O=C(OCc1ccccc1)*; Boc = CC(C)(C)OC(=O)*; OSu = O=C1CCC(=O)N1O*; Bn = c1ccc(C*)cc1

Test: NCI Yeast Anticancer Drug Screen. Data for the sgs1 mgt1 strain (AID 161);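 note: 0% = growth of cultures given vehicle only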
Settings: S. cerevisiae sgs1 mgt1 strain, at 50.0 µM, hits give high values
Summary of the method: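 Test agents were incubated with a DNA-repair-mutant yeast strain. Growth was then read and compared against vehicle-treated controls.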

Row | Compound | growth inhibition
1 | O=C1NCCc2c1sc1ccccc21 | -0.95% (inactive)
2 | O=C(/C=C/c1ccccc1)Nc1ccccc1C(F)(F)F | 0.7% (inactive)
3 | CC(=O)Nc1ccccc1Cc1nc2ccccc2c(=O)[nH]1 | 25.1% (inactive)
4 | O=CN1CCN(c2ccc3ccc(=O)[nH]c3n2)CC1 | 19.5% (inactive)
5 | COc1ccc(C(CC(=O)c2ccccc2)SCCN2CCOCC2)cc1 (stereo not given) | 5.2% (inactive)
6 | CCn1c(=O)c2c3ccc(OC(C)=O)cc3[nH]c2c2ccc(OC(C)=O)cc21 | -10.9% (inactive)
7 | CC(C)(C)OC(=O)NC(Cc1ccc(OCc2ccccc2)cc1)C(=O)NC(CCCCNC(=O)OCc1ccccc1)C(=O)NC(CCCCNC(=O)OCc1ccccc1)C(=O)ON1C(=O)CCC1=O (stereo not given) (Boc-Tyr(Bn)-Lys(Cbz)-Lys(Cbz)-OSu; configuration not given here) | 6.6% (inactive)
8 | COc1cc(C(=O)O)c(I)c(OC)c1OC | -6.25% (inactive)
9 | CCOC(=O)Cn1cnc2sc3c(c2c1=O)CCCC3 | 30.6% (inactive)
10 | O=C1NC(=O)C(c2ccc(Cl)c(Cl)c2)N1 (stereo not given) | -13.2% (inactive)
11 | CC1(C)OC2OC(CI)C3OC(C)(C)OC3C2O1 (stereo not given) | -1.75% (inactive)
12 | CCCCCCCCCCCCCCCCCCNC(=O)Nc1ccc(OC)cc1OC | -0.3% (inactive)
13 | CC(C)CCCC(C)C1CCC2C3CC=C4CC(OC(=O)c5ccncc5)CCC4(C)C3CCC12C (stereo not given) | -10.2% (inactive)
14 | Cc1cc2c(C)nn(Cc3ccccc3)c2c(C(=O)O)c1C | 1.15% (inactive)
15 | COc1cc(CC2c3cccc(Oc4ccc(C)cc4)c3CCN2C)ccc1Oc1ccc(C)cc1 (stereo not given) | 98.7% (active)
16 | O=C(CCC/C(CC(=O)c1ccc(Cl)cc1)=N\NC(=O)c1cc2ccccc2cc1O)Nc1cccc([N+](=O)[O-])c1 | 52.9% (inactive)
17 | CCC(C(=O)OC)C1CCCCC1 (stereo not given) | -12.3% (inactive)
18 | COc1ccc(OC)c(N=Cc2cccs2)c1 | 20.9% (inactive)
19 | CO[C@H]1C[C@H]2[C@@H]3CCC4=CC(=O)CC[C@]4(C)[C@H]3CC[C@]2(C)[C@@]1(O)C(=O)CO | -17% (inactive)
20 | N#C/C(=C\c1cccc(Cl)c1)C(=O)c1ccccc1 | -1.35% (inactive)

Row | Compound | growth inhibition
21 | Cc1ncc([N+](=O)[O-])n1CCSC(N)=O | -11.2% (inactive)
22 | CC(=O)c1cc2c(cc1C)C(C)=C(C)C2(C)C | 1.55% (inactive)
23 | OCCCC1CCN(CCO)CC1 | -18.8% (inactive)
24 | CC1c2c(ccc3c2CCC=C3)CCC1CC1=CCCc2ccc3ccccc3c21 (stereo not given) | 1.1% (inactive)
25 | O=S1(=O)CC2C3CC(Oc4ccccc4)C(C3)C2C1 (stereo not given) | -4.2% (inactive)
26 | C1CCC(NCSC2=NCCS2)CC1 | 0.05% (inactive)
27 | Cc1cc(C)c(Br)c(C)c1C | -9.95% (inactive)
28 | Cc1ccc(-c2cc(=O)c3cc(C)c(C)c(C(=O)O)c3o2)cc1N | 11.9% (inactive)
29 | COC1OC(COS(=O)(=O)c2ccc(C)cc2)C(N(C)C(C)=O)C1OS(=O)(=O)c1ccc(C)cc1 (stereo not given) | 16.6% (inactive)
30 | CNC(=O)c1ccccc1N | -11.7% (inactive)
31 | CCOC(=O)N/N=C(/OCC)c1ccccc1 | -7.2% (inactive)
32 | CC1=CC(=O)C(=O)c2ccccc21 | -5.5% (inactive)
33 | CC(C)(C)c1onc2c1C(=O)c1ccccc1-2 | 1.35% (inactive)
34 | COC12CC3C4CCC5CC(O)CCC5(C)C4CCC3(C)C1C(C)C1(CCC(C)CO1)O2 (stereo not given) | 13.1% (inactive)
35 | CN1C(c2ccccc2)NC(=O)C12CCN(CCCC(=O)c1ccccc1)CC2 (stereo not given) | 53.2% (inactive)
36 | CC(C)C1=C(Cc2ccccc2)C(=O)O/C1=C\c1ccc(O)c(Cl)c1 | 28.2% (inactive)
37 | CC12C(=O)NC(c3ccccc3)(c3ccccc31)C1C(=O)N(C(N)=O)C(=O)C12 (stereo not given) | 25.6% (inactive)
38 | CCOC(=O)c1cnc(SC)nc1N | -7.9% (inactive)
39 | C/C(=N\NC(=O)CCCCC(=O)N/N=C(\C)c1ccc(C)cc1)c1ccc(C)cc1 | 10.4% (inactive)
40 | O=[N+]([O-])c1ccc(N/N=C/c2ccc(CO)cc2)c([N+](=O)[O-])c1 | 18.1% (inactive)

Test: NCI Yeast Anticancer Drug Screen. Data for the cln2 rad14 strain (AID 165);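 note: 0% = growth equal to vehicle treated cultures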
Settings: S. cerevisiae cln2 rad14 strain, at 50.0 µM, hits give high values
Summary of the method: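 Compounds are applied to the cln2 rad14 yeast strain, and growth is then compared with that of vehicle-treated cultures to give inhibition.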

Row | Compound | growth inhibition
41 | O=C1NCCc2c1sc1ccccc21 | 1.5% (inactive)
42 | O=C(/C=C/c1ccccc1)Nc1ccccc1C(F)(F)F | -3.7% (inactive)
43 | CC(=O)Nc1ccccc1Cc1nc2ccccc2c(=O)[nH]1 | 7.9% (inactive)
44 | O=CN1CCN(c2ccc3ccc(=O)[nH]c3n2)CC1 | 9% (inactive)
45 | COc1ccc(C(CC(=O)c2ccccc2)SCCN2CCOCC2)cc1 (stereo not given) | -43.6% (inactive)
46 | CCn1c(=O)c2c3ccc(OC(C)=O)cc3[nH]c2c2ccc(OC(C)=O)cc21 | 9.35% (inactive)
47 | CC(C)(C)OC(=O)NC(Cc1ccc(OCc2ccccc2)cc1)C(=O)NC(CCCCNC(=O)OCc1ccccc1)C(=O)NC(CCCCNC(=O)OCc1ccccc1)C(=O)ON1C(=O)CCC1=O (stereo not given) (Boc-Tyr(Bn)-Lys(Cbz)-Lys(Cbz)-OSu; configuration not given here) | 6.15% (inactive)
48 | COc1cc(C(=O)O)c(I)c(OC)c1OC | -4.85% (inactive)
49 | CCOC(=O)Cn1cnc2sc3c(c2c1=O)CCCC3 | 28.7% (inactive)
50 | O=C1NC(=O)C(c2ccc(Cl)c(Cl)c2)N1 (stereo not given) | -13.7% (inactive)
51 | CC1(C)OC2OC(CI)C3OC(C)(C)OC3C2O1 (stereo not given) | 34.5% (inactive)
52 | CCCCCCCCCCCCCCCCCCNC(=O)Nc1ccc(OC)cc1OC | 3% (inactive)
53 | CC(C)CCCC(C)C1CCC2C3CC=C4CC(OC(=O)c5ccncc5)CCC4(C)C3CCC12C (stereo not given) | -28.4% (inactive)
54 | Cc1cc2c(C)nn(Cc3ccccc3)c2c(C(=O)O)c1C | 2.95% (inactive)
55 | COc1cc(CC2c3cccc(Oc4ccc(C)cc4)c3CCN2C)ccc1Oc1ccc(C)cc1 (stereo not given) | 96.5% (active)
56 | O=C(CCC/C(CC(=O)c1ccc(Cl)cc1)=N\NC(=O)c1cc2ccccc2cc1O)Nc1cccc([N+](=O)[O-])c1 | 25.6% (inactive)
57 | CCC(C(=O)OC)C1CCCCC1 (stereo not given) | -7.65% (inactive)
58 | COc1ccc(OC)c(N=Cc2cccs2)c1 | 15.1% (inactive)
59 | CO[C@H]1C[C@H]2[C@@H]3CCC4=CC(=O)CC[C@]4(C)[C@H]3CC[C@]2(C)[C@@]1(O)C(=O)CO | -14.9% (inactive)
60 | N#C/C(=C\c1cccc(Cl)c1)C(=O)c1ccccc1 | 13.1% (inactive)

Row | Compound | growth inhibition
61 | Cc1ncc([N+](=O)[O-])n1CCSC(N)=O | 11.4% (inactive)
62 | CC(=O)c1cc2c(cc1C)C(C)=C(C)C2(C)C | -13.4% (inactive)
63 | OCCCC1CCN(CCO)CC1 | 1.3% (inactive)
64 | CC1c2c(ccc3c2CCC=C3)CCC1CC1=CCCc2ccc3ccccc3c21 (stereo not given) | -13.3% (inactive)
65 | O=S1(=O)CC2C3CC(Oc4ccccc4)C(C3)C2C1 (stereo not given) | -20.9% (inactive)
66 | C1CCC(NCSC2=NCCS2)CC1 | -29.8% (inactive)
67 | Cc1cc(C)c(Br)c(C)c1C | -53.4% (inactive)
68 | Cc1ccc(-c2cc(=O)c3cc(C)c(C)c(C(=O)O)c3o2)cc1N | 6.1% (inactive)
69 | COC1OC(COS(=O)(=O)c2ccc(C)cc2)C(N(C)C(C)=O)C1OS(=O)(=O)c1ccc(C)cc1 (stereo not given) | -2.3% (inactive)
70 | CNC(=O)c1ccccc1N | -84.2% (inactive)
71 | CCOC(=O)N/N=C(/OCC)c1ccccc1 | 5.8% (inactive)
72 | CC1=CC(=O)C(=O)c2ccccc21 | 10.4% (inactive)
73 | CC(C)(C)c1onc2c1C(=O)c1ccccc1-2 | -5.9% (inactive)
74 | COC12CC3C4CCC5CC(O)CCC5(C)C4CCC3(C)C1C(C)C1(CCC(C)CO1)O2 (stereo not given) | 19.8% (inactive)
75 | CN1C(c2ccccc2)NC(=O)C12CCN(CCCC(=O)c1ccccc1)CC2 (stereo not given) | 19.5% (inactive)
76 | CC(C)C1=C(Cc2ccccc2)C(=O)O/C1=C\c1ccc(O)c(Cl)c1 | 21.4% (inactive)
77 | CC12C(=O)NC(c3ccccc3)(c3ccccc31)C1C(=O)N(C(N)=O)C(=O)C12 (stereo not given) | -3.05% (inactive)
78 | CCOC(=O)c1cnc(SC)nc1N | -2.1% (inactive)
79 | C/C(=N\NC(=O)CCCCC(=O)N/N=C(\C)c1ccc(C)cc1)c1ccc(C)cc1 | -45.7% (inactive)
80 | O=[N+]([O-])c1ccc(N/N=C/c2ccc(CO)cc2)c([N+](=O)[O-])c1 | -13.9% (inactive)
